The values below come from PubChem BioAssay (NCATS).

Each structure is given as a SMILES string. Inconclusive results are not listed. Unmarked numbers belong to inactive results. Activity calls are given as the source filed them. Calls follow the shape of the dose curve; as a rule, active = well fitted inhibition curve with a large enough effect; inconclusive = small, poorly fitted or top-dose-only effect; inactive = flat fitted curve, though single readings scatter.
% is scaled to controls: 0 for no effect and ±100 for the full control effect; potency is read from the fitted curve at half-maximal effect.

Ubiquitin carboxyl-terminal hydrolase 1 (Homo sapiens), sequence (O94782 whole entry, looked up): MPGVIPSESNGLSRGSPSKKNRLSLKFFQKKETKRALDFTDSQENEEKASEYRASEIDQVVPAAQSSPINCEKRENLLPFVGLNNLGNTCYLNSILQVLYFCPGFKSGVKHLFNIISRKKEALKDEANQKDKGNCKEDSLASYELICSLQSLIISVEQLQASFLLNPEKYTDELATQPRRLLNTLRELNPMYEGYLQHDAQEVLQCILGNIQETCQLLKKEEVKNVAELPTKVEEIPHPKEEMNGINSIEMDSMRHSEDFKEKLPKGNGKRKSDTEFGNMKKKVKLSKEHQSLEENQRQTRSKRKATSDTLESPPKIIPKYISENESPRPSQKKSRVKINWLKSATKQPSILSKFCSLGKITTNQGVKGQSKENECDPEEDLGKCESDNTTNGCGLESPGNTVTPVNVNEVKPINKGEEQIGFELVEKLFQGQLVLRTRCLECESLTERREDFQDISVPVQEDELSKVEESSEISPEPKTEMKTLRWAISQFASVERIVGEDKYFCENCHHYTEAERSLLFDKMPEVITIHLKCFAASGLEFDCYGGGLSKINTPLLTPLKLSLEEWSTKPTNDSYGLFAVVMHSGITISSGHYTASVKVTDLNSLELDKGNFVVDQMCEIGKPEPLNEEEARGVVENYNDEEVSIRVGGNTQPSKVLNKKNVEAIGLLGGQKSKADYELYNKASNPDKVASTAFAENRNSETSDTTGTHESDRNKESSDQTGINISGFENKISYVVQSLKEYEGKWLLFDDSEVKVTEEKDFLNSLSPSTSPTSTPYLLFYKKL

The assay deals with Ubiquitin carboxyl-terminal hydrolase 1 (Homo sapiens) (UniProt O94782). Put plainly: Inhibitors of USP1/UAF1: Pilot qHTS (AID 504865). Also: nearly all actives have a fitted effect of over 35% in size.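 As to activity change, negative = inhibition: rhodamine fluorescence freed from ubiquitin-rhodamine substrate followed over time; top concentration of the series differs between compounds.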 To be noted: purified USP1/UAF1, Ub-rhodamine cleavage fluorescence; series mostly up to 114 µM; activity change, negative = inhibition: at the top concentration. The essentials:
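USP1/UAF1 complex at 1 nM preincubated 15 min at room temperature with compound, then Ub-Rho substrate added at 150 nM final. Fluorescence (480/540 nm) read kinetically in 50 mM HEPES pH 7.8, 0.5 mM EDTA, 1 mM TCEP, 0.1 mg/ml BSA, 0.01% Tween-20.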
On the technique in general: qHTS replaces the single test concentration by a dilution series.
Consider `CN1CCN(c2cc3c(cc2F)c(=O)c(C(=O)O)cn3-c2ccc(F)cc2)CC1`, for which the “activity change, negative = inhibition” value is -4.79%.

Regarding `O=C1C(O)=C(O)C(=O)C(O)=C1O`, the Potency is 50.1 µM (active).

As to `CCN(CC)CCNC(=O)c1cc(Br)c(N)cc1OC`, the “activity change, negative = inhibition” value was -7.02%.

Regarding `c1ccc(-c2nc[nH]c2-c2ccccc2)cc1`, the “activity change, negative = inhibition” value was -7.97%.

`COc1cc(C(=O)N2CCCCCCC2)cc(OC)c1OC`: the “activity change, negative = inhibition” value is -7.34%.

In the case of `Cc1cccc(C)c1NC(=O)CN1CCCC1`, the “activity change, negative = inhibition” value is -6.69%.

As to `CN1CCN(c2c(F)cc3c(=O)c(C(=O)O)cn4c3c2SCC4)CC1`, the “activity change, negative = inhibition” value was -6.84%.

As to `CN(C)CCOC(c1ccc(Cl)cc1)c1ccccn1` (stereo unspecified), the Potency result was “inactive”.

With `O=C(O)CCc1nc2ccccc2[nH]1`, the “activity change, negative = inhibition” value is -6.28%.

As to `CC(C)Nc1cccnc1N1CCN(C(=O)c2cc3cc(NS(C)(=O)=O)ccc3[nH]2)CC1`, the “activity change, negative = inhibition” value is -11%.

On to `CN1CCc2cccc3c2[C@H]1Cc1ccc(O)c(O)c1-3`, for which the Potency entry was “inactive”.

For the compound `COc1cc(C)nc(-n2nc(C)cc2OC)n1`, the “activity change, negative = inhibition” value is 0.535% [at 54.9 µM].

For the compound `NC(=O)C1(N2CCCCC2)CCN(CCCC(=O)c2ccc(F)cc2)CC1`, the “activity change, negative = inhibition” value is -5.5%.

With `FC(F)(F)C(F)(F)C(F)(F)C(F)(F)C(F)(F)C(F)(F)C(F)(F)C(F)(F)Br`, the “activity change, negative = inhibition” value was -1.32%.

Turning to `CC(=O)Nc1ccc(OCC(O)CNC(C)C)cc1` (stereo unspecified), the “activity change, negative = inhibition” value is -4.11%.

As to `O[C@@H](c1cc(C(F)(F)F)nc2c(C(F)(F)F)cccc12)[C@H]1CCCCN1`, the “activity change, negative = inhibition” value was -7.77%.

For `CC(C)(Cc1c[nH]c2ccccc12)NCC(O)COc1ccccc1C#N` (stereo unspecified), the “activity change, negative = inhibition” value was -9.2%.

For `O=[N+]([O-])c1cccc(S(=O)(=O)NCCNS(=O)(=O)c2cccc([N+](=O)[O-])c2)c1`, the “activity change, negative = inhibition” value is -10.2%.

On to `CN1CCC[C@@H]1CCO[C@](C)(c1ccccc1)c1ccc(Cl)cc1`, for which the “activity change, negative = inhibition” value is -13% [at 54.9 µM].

Take `CCCCCN=C(N)N/N=C/c1c[nH]c2ccc(OC)cc12`: the Potency entry is “inactive”.

For `CCCCCCCCCCCCCC[N+](C)(C)Cc1ccccc1`, the Potency was 28.2 µM (active).

Regarding `CC(=O)O[C@]1(C(C)=O)CC[C@H]2[C@@H]3C=C(Cl)C4=CC(=O)CC[C@]4(C)[C@H]3CC[C@@]21C`, the “activity change, negative = inhibition” value was -8.52%.

Take `CC(=O)OC[C@H]1O[C@@H](n2ncc(=O)[nH]c2=O)[C@H](OC(C)=O)[C@@H]1OC(C)=O`: the “activity change, negative = inhibition” value was -7.02%.

Consider `N=C(N)N1CCc2ccccc2C1`, for which the “activity change, negative = inhibition” value is -14.7% [at 54.9 µM].

Turning to `CC1CCc2c(N3CCC(O)CC3)c(F)cc3c(=O)c(C(=O)O)cn1c23` (stereo unspecified), the “activity change, negative = inhibition” value is -5.21%.

For the compound `CO[C@]12C[C@@H](COC(=O)c3cncc(Br)c3)CN(C)[C@@H]1Cc1cn(C)c3cccc2c13`, the “activity change, negative = inhibition” value is -1.76%.

As to `Cc1cc2c(OCC(CNC(C)(C)C)OC(=O)c3ccccc3)cccc2[nH]1` (stereo unspecified), the “activity change, negative = inhibition” value is -6.39%.

As for `NCCNC(=O)c1ccc(Cl)cn1`, the “activity change, negative = inhibition” value is 0.0366%.

For the compound `CC(C)NCC(O)c1ccc2ccccc2c1` (stereo unspecified), the Potency entry was “inactive”.

With `Nc1ccc(S(=O)(=O)Nc2cnc3ccccc3n2)cc1`, the Potency entry was “inactive”.

With `COP(=O)(OC)OC(c1ccc(Cl)cc1)P(=O)(OC)OC` (stereo unspecified), the “activity change, negative = inhibition” value is -5.82%.

Turning to `O=C(O)C1(C(=O)O)CCC1.[NH2-].[NH2-].[Pt+2]`, the “activity change, negative = inhibition” value was -7.49%.

On to `Cc1ccccc1OCC(O)CO` (stereo unspecified), for which the “activity change, negative = inhibition” value is -10.1%.

On to `COc1ccc(-c2cc(C(F)F)nn2-c2ccc(S(N)(=O)=O)cc2)cc1F`, for which the “activity change, negative = inhibition” value was -8.17%.

`CC(=O)Oc1ccc(C)cc1`: the “activity change, negative = inhibition” value is 0.161%.

For the compound `CCc1oc2ccccc2c1C(=O)c1cc(I)c(O)c(I)c1`, the Potency was 39.8 µM (active).
